Screens (PubChem BioAssay)
In the library only some 1.3% were active in any assay of this set; here they are far more common.
TRPV1 ag: HTS Assay for Compounds that Act as Agonists of the Vanilloid Receptor 1; Transient receptor potential cation channel subfamily V member 1 (Homo sapiens), Q8NER1; TRPV1-expressing cells, Fluo-8 calcium influx, agonist mode; activation, % at 8.33 µM; actives 0.19% (n = 320,000); in the data active = activation above about 80%; inconclusive = between about 30% and that limit
Target sequence (Q8NER1 whole entry, looked up): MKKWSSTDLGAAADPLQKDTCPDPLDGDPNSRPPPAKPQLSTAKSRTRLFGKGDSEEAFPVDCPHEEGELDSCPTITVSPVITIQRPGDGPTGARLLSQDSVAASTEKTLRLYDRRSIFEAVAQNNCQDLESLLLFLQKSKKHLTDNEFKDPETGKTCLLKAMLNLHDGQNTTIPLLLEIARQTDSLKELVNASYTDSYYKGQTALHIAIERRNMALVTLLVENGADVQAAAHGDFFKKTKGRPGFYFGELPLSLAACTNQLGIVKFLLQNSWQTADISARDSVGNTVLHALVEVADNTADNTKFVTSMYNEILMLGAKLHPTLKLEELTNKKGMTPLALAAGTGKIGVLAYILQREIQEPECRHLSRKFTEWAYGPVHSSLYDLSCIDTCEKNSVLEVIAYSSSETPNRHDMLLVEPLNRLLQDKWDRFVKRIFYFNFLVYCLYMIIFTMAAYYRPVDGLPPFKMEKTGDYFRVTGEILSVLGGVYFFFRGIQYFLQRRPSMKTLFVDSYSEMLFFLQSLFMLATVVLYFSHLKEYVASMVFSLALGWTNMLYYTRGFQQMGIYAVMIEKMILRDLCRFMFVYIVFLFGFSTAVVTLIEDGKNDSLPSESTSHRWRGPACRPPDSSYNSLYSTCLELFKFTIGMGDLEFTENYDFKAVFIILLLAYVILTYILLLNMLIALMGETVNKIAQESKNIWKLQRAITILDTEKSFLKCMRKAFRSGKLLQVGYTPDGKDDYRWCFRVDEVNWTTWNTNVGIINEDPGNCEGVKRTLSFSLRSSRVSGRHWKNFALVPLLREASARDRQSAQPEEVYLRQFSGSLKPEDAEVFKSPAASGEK
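Fluo-8 calcium influx in TRPV1-expressing cells, kinetic read (ex 480/em 520 nm). Compound added and read 3 min for agonist activity, followed by capsaicin at EC20 final and 2 min further read for enhancement.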
hERG WT inh: qHTS for Inhibitors of KCHN2 3.1: Wildtype qHTS | Voltage-gated inwardly rectifying potassium channel KCNH2 (Homo sapiens), Q12809 | activity change, % at 1.84 µM | actives 0.37% (n = 340,000) | U2OS, BacMam KCNH2, thallium flux FluxOr; hits give low values;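 active = maximum activity change below -70%; inconclusive = maximum activity change between -70% and -50%; inactive = maximum activity change above -50%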
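U2OS cells were transduced with wild-type KCNH2 virus (2.03 x 10^8 / mL) for 4 h at room temperature, then cultured overnight at 37 C. Thallium flux was read with FluxOr dye. Rate constants were normalized to DMSO controls.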
KCNH2 3.1 inh: qHTS for Inhibitors of KCHN2 3.1: Mutant qHTS; actives 0.95% (n = 340,000); AID 720553, 2013; U2OS KCNH2 3.1, thallium flux FluxOr; hits give low values; activity change, % (tested at about 1.8 µM); Potassium voltage-gated channel subfamily H member 2, brain isoform KCNH2 3.1 (human);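 active = maximum activity change below -70%; inconclusive = maximum activity change from -70% to -50%; inactive = maximum activity change above -50%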;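 also: thallium influx rate constant from kinetic fluorescence after stimulation buffer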
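Channel expression came from 3.1 mutant virus (1.77 x 10^8 /mL) applied to suspended U2OS cells for 4 h. Flux was tracked with FluxOr dye plus Red40 quencher, and kinetic rate constants normalized to controls.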
TRPML1 blocker: qHTS for Inhibitors of the Human Mucolipin Transient Receptor Potential 1 (TRPML1). Mucolipin-1 (Homo sapiens), Q9GZU1. TRPML1-inducible cells, Ca2+ dye fluorescence, FDSS; hits give low values; inhibition of EC80 agonist-evoked calcium signal. activity change, negative = inhibition, % (concentration not given with the values). actives 0.02% (n = 390,000); in the data active = activity change below about -50%; inconclusive = between about -30% and that limit;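 also: stimulus is agonist 54-4 at its EC80 concentration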
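TRPML1-DL cells, Tet-induced overnight (~16 h, 37 °C) at 1,500 cells/well, were loaded with Ca8 no-wash dye plus quencher for 45-90 min at room temperature. Compounds were pinned during FDSS kinetic reading; agonist 54-4 at EC80 (4 uM final) then added.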
TRPV1 potentiator: HTS Assay for Compounds that Act as Potentiators of the Vanilloid Receptor 1; Transient receptor potential cation channel subfamily V member 1 (Homo sapiens), Q8NER1; TRPV1-expressing cells, Fluo-8 calcium influx, capsaicin EC20 potentiation; potentiation, % at 8.33 µM; actives 0.02% (n = 320,000); AID 540277, 2011; in the data active = potentiation above about 80%; inconclusive = between about 30% and that limit
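Cells expressing TRPV1 were dye-loaded with Fluo-8 and read kinetically: 10 s baseline, 3 min after compound (agonist portion), then 2 min after EC20 capsaicin (allosteric enhancer portion). Calcium-bound dye fluorescence at 480/520 nm.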
TRPML1 agonist: qHTS for Agonists of the Human Mucolipin Transient Receptor Potential 1 (TRPML1) | Mucolipin-1 (Homo sapiens), Q9GZU1 | TRPML1-expressing cells, Ca2+ dye fluorescence, FDSS | activation, % (no concentration beside the values) | actives 0.12% (n = 410,000) | AID 624414, 2012; in the data active = activation above about 50%; inconclusive = mostly about 30% to 49%
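Cells: TRPML1-DL, 1X Tet inducer, ~16 h at 37 degrees C/5% CO2. Dye: ABD Ca8 no-wash + quencher, 45-90 min RT. Read: 10 s baseline, compound add, 110 s agonist phase; 54-4 EC80 (4uM final), 110 s antagonist phase.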
Large screens that a line does not name were inactive.

COc1ccc(-c2cc(C(F)F)n3ncc(C(=O)Nc4cc(C)on4)c3n2)cc1	TRPV1 ag 85
COc1cc(OC)cc(-c2nnc(NC(=O)CCS(=O)(=O)c3ccccc3)o2)c1	none
Cc1ccc(C)c(NC(=O)CCc2c(C)nn(-c3ccc(N4CCCC4)nn3)c2C)c1	none (no result: TRPV1 ag, hERG WT inh, KCNH2 3.1 inh, TRPV1 potentiator)
Cc1sc2ncnc(OCC(=O)N3CC(=O)Nc4ccccc43)c2c1C	TRPV1 potentiator 96
COc1ccc(NC(=O)CSC2=Nc3ccccc3C3=NC(CC(=O)NCc4ccc(F)cc4)C(=O)N23)cc1 (configuration not stated)	none (no result: TRPV1 ag, hERG WT inh, KCNH2 3.1 inh, TRPV1 potentiator)
CC(C)OCCCn1c(=O)c2ccccc2n2c(-c3ccccc3)nnc12	none (no result: TRPV1 ag, hERG WT inh, KCNH2 3.1 inh, TRPV1 potentiator)
CN1CCN(c2ccc(Cl)cc2NC(=O)/C=C/c2cccc(F)c2)CC1	hERG WT inh inconclusive, KCNH2 3.1 inh -70
O=C(c1cc(F)cc(F)c1)N1CCC(c2nc(-c3ccc(S(=O)(=O)N4CCCC4)cc3)no2)CC1	none (no result: TRPV1 ag, hERG WT inh, KCNH2 3.1 inh, TRPV1 potentiator)
N#C/C(=C/c1ccc(N2CCCCC2)o1)C(=O)Nc1ccc2ccccc2c1	TRPV1 ag inconclusive, KCNH2 3.1 inh -72, TRPML1 agonist 51
N#Cc1ccc(/C=C2/C=Cc3ccccc32)cc1	none (no result: TRPV1 ag, hERG WT inh, KCNH2 3.1 inh, TRPML1 blocker, TRPV1 potentiator)
COc1ccc(OC(C)C(=O)Nc2cccc(OC)c2)cc1 (configuration not stated)	none
Cc1nc(NC(=O)CSc2nnc(C3CC3)n2C)sc1C	hERG WT inh -254
O=C(Oc1ccc(N(Cc2cccs2)C2=NS(=O)(=O)c3ccccc32)cc1)c1ccc(Cl)cc1	hERG WT inh inconclusive, KCNH2 3.1 inh -99
Cc1cccc(CCNC(=O)c2ccc3c(c2)nc2n3CCCCC2)c1	none (no result: TRPV1 ag, hERG WT inh, KCNH2 3.1 inh, TRPV1 potentiator)
Oc1ccccc1CN1CCC(C(O)(c2ccccc2)c2ccccc2)CC1	KCNH2 3.1 inh -86
CC(C)CS(=O)(=O)c1oc(-c2ccc(F)cc2)nc1S(=O)(=O)c1ccccc1	none (no result: TRPV1 ag, hERG WT inh, KCNH2 3.1 inh, TRPV1 potentiator)
CCOC(=O)C1(Cc2ccccc2C(F)(F)F)CCN(CCCn2cccn2)CC1	TRPV1 ag inconclusive
N#C/C(=C\c1ccc(N2CCOCC2)o1)C(=O)Nc1ccc(O)cc1	none
CN1CCN(c2ccc(Cl)cc2NC(=O)c2cccc(S(=O)(=O)N(C)C)c2)CC1	none
Cn1cccc1CN1CCC[C@]2(N[C@H](c3ccccc3)[C@@H]3C(=O)N(Cc4ccccc4)C(=O)[C@@H]32)C1=O	none (no result: TRPV1 ag, TRPV1 potentiator)
Oc1ccccc1CN1CCN(C(O)(c2ccccc2)c2ccccc2)CC1	KCNH2 3.1 inh inconclusive
CCCCCCC(=O)NN1CCN(C)CC1	hERG WT inh -257
Cc1ccc(C)c2c(C)ccnc12	none (no result: TRPV1 ag, hERG WT inh, KCNH2 3.1 inh, TRPML1 blocker, TRPV1 potentiator)
Cc1noc(C)c1C(=O)OCC(=O)NCCc1ccccc1	none
N#C/C(=C/c1ccc(N2CCCCC2)o1)C(=O)Nc1ccc(Cl)cc1	TRPV1 ag inconclusive, KCNH2 3.1 inh inconclusive, TRPML1 agonist 61
CCN(CC)c1ccc(NC(=O)c2ccc3c(c2)OCO3)cc1	TRPV1 ag 83
Cc1ccc(-c2n[nH]c(=S)n2-c2ccccc2)cc1	none
Cc1cc(NC(=O)CSc2nc(Cc3ccc(O)cc3)c(C)[nH]2)no1	TRPML1 blocker -54
